The values below come from publication PMC7862700, “An all-to-all approach to the identification of sequence-specific readers for epigenetic DNA modifications on cytosine”.

What all share (assay): DAPPL (digital affinity profiling via proximity ligation, sequencing); 10 mM Tris-HCl pH 7.5, 50 mM NaCl, 1 mM DTT, 4% glycerol, room temperature, 30 min; GST-TFs on glutathione beads, 16-mer random dsDNA library, 0.1% formaldehyde crosslink after washing; high values mean tight binding
For one experiment, the target named is T1, FEV (Homo sapiens, UniProt Q99581 1-238).
T1 sequence: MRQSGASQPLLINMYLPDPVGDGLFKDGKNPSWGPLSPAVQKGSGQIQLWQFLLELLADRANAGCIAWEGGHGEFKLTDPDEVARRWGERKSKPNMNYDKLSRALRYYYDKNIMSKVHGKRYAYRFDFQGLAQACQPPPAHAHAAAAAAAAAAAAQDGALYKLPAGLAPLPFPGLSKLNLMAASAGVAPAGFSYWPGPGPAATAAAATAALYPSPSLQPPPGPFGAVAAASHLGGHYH
The conditions noted are these: protein: recombinant; tags: N-terminal GST; dsDNA, one strand shown. Summed up:
(§1)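 In yeast, human transcription factors were expressed with a GST fusion, then pulled down on glutathione beads and given DNA barcodes. Pooled with a tag-only sample, they were exposed to 200 nmole of a 16-mer random double-stranded DNA library (Tris/NaCl/DTT/glycerol buffer, room temperature, 30 min), washed, crosslinked with 0.1% formaldehyde, proximity-ligated using BsaI/T4 ligase for 1 h at 37 °C, PCR-amplified and read on an Illumina NextSeq500. Each hexamer's frequency of reads for a factor, divided by the matching frequency for the tag-only sample, gives the binding signal.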

The target of another experiment is ETV5 (Homo sapiens, UniProt P41161 1-510). Conditions: protein: recombinant; tags: N-terminal GST; dsDNA, one strand shown. Summed up:
as §1

A further experiment deals with HSF1 (Homo sapiens, UniProt Q00613 1-529). Conditions: protein: recombinant; tags: N-terminal GST; chain copies: 3; dsDNA, one strand shown. Summed up: as §1
The next experiment concerns the target T2, SPIC (Homo sapiens, UniProt Q8N5J4 1-248).
T2 sequence: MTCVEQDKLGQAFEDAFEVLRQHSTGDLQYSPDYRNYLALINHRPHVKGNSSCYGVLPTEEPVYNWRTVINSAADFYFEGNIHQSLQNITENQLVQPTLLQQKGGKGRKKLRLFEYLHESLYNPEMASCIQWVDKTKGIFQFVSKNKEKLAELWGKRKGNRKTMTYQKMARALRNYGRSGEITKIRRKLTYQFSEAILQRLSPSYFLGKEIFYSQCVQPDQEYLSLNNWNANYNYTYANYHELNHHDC
The conditions noted are these: protein: recombinant; tags: N-terminal GST; dsDNA, one strand shown. A digest of the protocol: as §1

A further experiment deals with ELF4 (Homo sapiens, UniProt Q99607 1-663). The conditions noted are these: protein: recombinant; tags: N-terminal GST; dsDNA, one strand shown. Summed up:
as §1

For another experiment, the target named is T3, ELK4 (Homo sapiens, UniProt P28324-2 1-405).
T3 sequence: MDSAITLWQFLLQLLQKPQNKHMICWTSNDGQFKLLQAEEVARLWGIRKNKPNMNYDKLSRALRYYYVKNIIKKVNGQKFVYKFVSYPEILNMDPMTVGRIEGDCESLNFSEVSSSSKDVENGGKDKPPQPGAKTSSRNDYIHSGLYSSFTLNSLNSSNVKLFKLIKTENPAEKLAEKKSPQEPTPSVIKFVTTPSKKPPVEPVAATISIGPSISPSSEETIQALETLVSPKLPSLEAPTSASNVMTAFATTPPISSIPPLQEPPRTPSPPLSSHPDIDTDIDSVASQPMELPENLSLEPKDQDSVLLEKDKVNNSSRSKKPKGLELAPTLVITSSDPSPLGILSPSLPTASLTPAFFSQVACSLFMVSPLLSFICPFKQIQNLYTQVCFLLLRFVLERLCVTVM
The conditions noted are these: protein: recombinant; tags: N-terminal GST; dsDNA, one strand shown. A digest of the protocol:
as §1

A further experiment addresses T4, ETV2 (Homo sapiens, UniProt O00321 1-342).
T4 sequence: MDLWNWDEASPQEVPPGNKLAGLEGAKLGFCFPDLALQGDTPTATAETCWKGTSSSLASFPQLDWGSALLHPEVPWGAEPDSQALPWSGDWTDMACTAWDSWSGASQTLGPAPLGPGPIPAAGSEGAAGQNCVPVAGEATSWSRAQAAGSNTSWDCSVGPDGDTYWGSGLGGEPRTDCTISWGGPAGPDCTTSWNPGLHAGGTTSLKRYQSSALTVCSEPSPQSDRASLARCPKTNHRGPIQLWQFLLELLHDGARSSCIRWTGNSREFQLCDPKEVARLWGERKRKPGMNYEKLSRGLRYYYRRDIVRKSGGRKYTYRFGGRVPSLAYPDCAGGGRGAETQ
Conditions: protein: recombinant; tags: N-terminal GST; dsDNA, one strand shown. Summed up: as §1

In another experiment the target is T5, ELF3 (Homo sapiens, UniProt P78545 1-371).
T5 sequence: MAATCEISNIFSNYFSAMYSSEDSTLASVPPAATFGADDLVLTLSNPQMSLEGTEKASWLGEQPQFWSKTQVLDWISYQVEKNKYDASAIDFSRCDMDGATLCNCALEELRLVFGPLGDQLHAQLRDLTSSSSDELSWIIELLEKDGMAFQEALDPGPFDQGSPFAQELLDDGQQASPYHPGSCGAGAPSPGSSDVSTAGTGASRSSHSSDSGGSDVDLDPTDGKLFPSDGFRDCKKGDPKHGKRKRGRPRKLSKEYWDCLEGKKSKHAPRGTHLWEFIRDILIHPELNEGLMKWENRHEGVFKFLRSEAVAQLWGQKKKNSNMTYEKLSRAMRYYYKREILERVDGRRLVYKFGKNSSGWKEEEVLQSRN
The conditions noted are these: protein: recombinant; tags: N-terminal GST; dsDNA, one strand shown. Summed up:
as §1

The target in a further experiment is CRX (Homo sapiens, UniProt O43186 1-299). The conditions noted are these: protein: recombinant; tags: N-terminal GST; dsDNA, one strand shown. A digest of the protocol: as §1
In the next experiment the target is ETV1 (Homo sapiens, UniProt P50549 1-477). The conditions noted are these: protein: recombinant; tags: N-terminal GST; dsDNA, one strand shown. Summed up: as §1
The target of the next experiment is T6, ERF (Homo sapiens, UniProt P50548 1-548).
T6 sequence: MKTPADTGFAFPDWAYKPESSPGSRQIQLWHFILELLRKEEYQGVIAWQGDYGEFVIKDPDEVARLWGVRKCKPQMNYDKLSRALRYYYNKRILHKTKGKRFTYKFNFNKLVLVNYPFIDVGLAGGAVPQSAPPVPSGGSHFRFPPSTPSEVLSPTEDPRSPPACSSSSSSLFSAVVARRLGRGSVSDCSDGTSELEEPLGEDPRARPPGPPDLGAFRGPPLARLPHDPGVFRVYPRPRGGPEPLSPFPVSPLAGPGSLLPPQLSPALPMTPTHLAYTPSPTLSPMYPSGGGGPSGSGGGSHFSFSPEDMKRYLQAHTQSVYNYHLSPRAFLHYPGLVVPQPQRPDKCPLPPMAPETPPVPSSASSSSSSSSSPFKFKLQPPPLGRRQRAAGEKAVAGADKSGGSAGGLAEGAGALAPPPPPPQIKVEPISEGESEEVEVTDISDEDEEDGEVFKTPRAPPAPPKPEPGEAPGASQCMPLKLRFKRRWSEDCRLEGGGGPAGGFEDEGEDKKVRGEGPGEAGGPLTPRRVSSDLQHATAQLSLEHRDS
Conditions: protein: recombinant; tags: N-terminal GST; dsDNA, one strand shown. Summed up: as §1

For a further experiment, the target named is T7, ETV3L (Homo sapiens, UniProt Q6ZN32 1-361).
T7 sequence: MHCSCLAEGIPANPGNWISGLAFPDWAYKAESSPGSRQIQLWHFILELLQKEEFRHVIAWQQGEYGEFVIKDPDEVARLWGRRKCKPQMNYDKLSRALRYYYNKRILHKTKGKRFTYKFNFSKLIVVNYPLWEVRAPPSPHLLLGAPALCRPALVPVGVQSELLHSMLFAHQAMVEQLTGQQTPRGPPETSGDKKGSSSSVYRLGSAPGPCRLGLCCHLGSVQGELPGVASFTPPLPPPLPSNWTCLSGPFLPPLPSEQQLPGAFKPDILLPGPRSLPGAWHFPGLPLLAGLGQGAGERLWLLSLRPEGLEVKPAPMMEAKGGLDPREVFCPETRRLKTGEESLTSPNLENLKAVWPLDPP
Conditions: protein: recombinant; tags: N-terminal GST; dsDNA, one strand shown. Summed up: as §1

The next experiment deals with T8, ETS2 (Homo sapiens, UniProt P15036 1-469).
T8 sequence: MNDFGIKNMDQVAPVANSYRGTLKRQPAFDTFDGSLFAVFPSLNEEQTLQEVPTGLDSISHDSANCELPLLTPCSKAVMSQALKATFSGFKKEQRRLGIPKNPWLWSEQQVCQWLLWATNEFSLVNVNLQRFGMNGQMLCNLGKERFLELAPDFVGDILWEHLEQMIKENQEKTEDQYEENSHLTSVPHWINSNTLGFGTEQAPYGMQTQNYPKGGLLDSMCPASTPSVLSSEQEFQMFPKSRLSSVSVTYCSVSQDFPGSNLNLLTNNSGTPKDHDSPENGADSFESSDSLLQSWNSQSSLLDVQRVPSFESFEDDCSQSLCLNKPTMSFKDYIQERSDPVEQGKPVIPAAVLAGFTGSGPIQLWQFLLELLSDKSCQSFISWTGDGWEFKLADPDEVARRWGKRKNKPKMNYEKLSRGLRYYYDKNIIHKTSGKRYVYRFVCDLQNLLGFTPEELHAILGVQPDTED
Conditions: protein: recombinant; tags: N-terminal GST; dsDNA, one strand shown. A digest of the protocol:
as §1

A further experiment has as its target T9, SPDEF (Homo sapiens, UniProt O95238 1-335).
T9 sequence: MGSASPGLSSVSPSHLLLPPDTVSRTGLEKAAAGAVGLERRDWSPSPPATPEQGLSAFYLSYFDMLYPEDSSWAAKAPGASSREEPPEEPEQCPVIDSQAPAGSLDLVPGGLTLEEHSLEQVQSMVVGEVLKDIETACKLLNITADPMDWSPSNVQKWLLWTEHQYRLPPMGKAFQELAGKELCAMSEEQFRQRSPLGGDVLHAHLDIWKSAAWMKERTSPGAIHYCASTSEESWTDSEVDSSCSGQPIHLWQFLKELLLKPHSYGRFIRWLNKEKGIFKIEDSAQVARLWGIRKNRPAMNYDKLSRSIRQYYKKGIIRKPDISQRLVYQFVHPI
The conditions noted are these: protein: recombinant; tags: N-terminal GST; dsDNA, one strand shown. Summed up: as §1

In another experiment the target is T10, ETV7 (Homo sapiens, UniProt Q9Y603 1-341).
T10 sequence: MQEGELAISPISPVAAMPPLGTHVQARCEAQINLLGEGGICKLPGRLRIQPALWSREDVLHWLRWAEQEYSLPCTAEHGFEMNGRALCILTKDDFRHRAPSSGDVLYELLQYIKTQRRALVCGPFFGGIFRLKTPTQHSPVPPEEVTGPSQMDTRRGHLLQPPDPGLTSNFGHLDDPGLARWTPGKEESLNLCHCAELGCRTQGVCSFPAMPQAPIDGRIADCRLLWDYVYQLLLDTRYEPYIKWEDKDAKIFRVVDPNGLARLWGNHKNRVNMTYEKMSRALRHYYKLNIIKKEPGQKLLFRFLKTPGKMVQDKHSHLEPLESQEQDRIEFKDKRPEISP
The conditions noted are these: protein: recombinant; tags: N-terminal GST; dsDNA, one strand shown. A digest of the protocol: as §1

A further experiment addresses T11, ELF5 (Homo sapiens, UniProt Q9UKW6-2 1-255).
T11 sequence: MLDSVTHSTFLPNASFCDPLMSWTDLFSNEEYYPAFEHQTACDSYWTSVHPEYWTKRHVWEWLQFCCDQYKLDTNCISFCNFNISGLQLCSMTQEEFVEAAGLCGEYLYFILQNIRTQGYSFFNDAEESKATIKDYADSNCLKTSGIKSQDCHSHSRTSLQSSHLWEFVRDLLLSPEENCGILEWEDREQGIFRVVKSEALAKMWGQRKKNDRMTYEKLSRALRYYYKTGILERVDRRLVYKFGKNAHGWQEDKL
The conditions noted are these: protein: recombinant; tags: N-terminal GST; dsDNA, one strand shown. Summed up:
as §1

The target of the next experiment is T12, ETV3 (Homo sapiens, UniProt P41162-2 1-143).
T12 sequence: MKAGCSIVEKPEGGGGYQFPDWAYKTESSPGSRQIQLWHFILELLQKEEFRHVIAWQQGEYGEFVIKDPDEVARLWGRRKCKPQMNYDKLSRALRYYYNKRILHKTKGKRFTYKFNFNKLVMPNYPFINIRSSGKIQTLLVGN
The conditions noted are these: protein: recombinant; tags: N-terminal GST; dsDNA, one strand shown. A digest of the protocol:
as §1

The target of a further experiment is ETV6 (Homo sapiens, UniProt P41212 1-452). Conditions: protein: recombinant; tags: N-terminal GST; dsDNA, one strand shown. A digest of the protocol:
as §1

Chain of ETV1 (P50549 whole entry): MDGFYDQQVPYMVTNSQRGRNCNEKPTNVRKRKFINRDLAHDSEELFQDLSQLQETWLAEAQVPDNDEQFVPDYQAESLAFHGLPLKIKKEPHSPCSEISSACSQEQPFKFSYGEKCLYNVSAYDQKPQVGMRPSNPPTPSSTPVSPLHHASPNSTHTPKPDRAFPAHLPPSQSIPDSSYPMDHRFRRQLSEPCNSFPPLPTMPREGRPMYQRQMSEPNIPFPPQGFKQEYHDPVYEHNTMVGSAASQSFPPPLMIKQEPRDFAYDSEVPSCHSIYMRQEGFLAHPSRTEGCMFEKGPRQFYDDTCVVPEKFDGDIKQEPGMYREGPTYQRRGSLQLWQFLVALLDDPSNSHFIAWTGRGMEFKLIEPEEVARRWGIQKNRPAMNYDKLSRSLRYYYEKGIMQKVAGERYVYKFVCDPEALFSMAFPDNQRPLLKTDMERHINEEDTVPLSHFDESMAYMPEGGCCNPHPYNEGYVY
Chain of CRX (O43186 whole entry): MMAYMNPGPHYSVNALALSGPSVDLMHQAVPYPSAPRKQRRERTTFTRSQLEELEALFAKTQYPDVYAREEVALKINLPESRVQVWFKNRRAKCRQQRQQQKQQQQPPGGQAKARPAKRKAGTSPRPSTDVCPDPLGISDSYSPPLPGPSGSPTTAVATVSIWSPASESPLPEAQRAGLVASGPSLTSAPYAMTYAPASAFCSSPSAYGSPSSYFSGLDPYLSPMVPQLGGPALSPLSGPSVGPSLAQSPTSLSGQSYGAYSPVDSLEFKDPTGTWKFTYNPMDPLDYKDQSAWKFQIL
Chain of ETV6 (P41212 whole entry): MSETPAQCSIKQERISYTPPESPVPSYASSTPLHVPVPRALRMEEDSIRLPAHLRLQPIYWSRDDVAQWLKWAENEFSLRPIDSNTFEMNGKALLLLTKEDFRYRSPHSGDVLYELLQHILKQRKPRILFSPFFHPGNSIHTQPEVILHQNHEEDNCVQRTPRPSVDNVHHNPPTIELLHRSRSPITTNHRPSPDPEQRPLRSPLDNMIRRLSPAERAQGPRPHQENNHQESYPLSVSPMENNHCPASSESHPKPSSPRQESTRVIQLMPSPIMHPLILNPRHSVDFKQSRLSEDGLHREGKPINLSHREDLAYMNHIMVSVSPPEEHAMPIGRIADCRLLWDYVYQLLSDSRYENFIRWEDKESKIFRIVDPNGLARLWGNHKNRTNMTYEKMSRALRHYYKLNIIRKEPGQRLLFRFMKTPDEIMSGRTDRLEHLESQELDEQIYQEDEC
Chain of HSF1 (Q00613 whole entry): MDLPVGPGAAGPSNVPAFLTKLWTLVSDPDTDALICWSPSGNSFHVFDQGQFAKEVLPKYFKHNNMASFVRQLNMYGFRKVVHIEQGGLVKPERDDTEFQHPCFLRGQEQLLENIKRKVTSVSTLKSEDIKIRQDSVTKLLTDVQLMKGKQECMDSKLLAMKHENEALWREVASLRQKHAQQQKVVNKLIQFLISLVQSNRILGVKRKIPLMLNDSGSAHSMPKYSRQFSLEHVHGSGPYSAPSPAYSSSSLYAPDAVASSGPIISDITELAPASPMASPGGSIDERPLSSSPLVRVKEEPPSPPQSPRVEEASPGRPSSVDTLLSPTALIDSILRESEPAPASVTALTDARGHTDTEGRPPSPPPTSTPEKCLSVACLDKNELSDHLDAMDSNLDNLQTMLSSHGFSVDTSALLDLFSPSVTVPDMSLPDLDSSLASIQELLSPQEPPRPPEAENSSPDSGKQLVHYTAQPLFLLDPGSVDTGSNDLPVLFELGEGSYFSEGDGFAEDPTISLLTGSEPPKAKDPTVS
Chain of ETV5 (P41161 whole entry): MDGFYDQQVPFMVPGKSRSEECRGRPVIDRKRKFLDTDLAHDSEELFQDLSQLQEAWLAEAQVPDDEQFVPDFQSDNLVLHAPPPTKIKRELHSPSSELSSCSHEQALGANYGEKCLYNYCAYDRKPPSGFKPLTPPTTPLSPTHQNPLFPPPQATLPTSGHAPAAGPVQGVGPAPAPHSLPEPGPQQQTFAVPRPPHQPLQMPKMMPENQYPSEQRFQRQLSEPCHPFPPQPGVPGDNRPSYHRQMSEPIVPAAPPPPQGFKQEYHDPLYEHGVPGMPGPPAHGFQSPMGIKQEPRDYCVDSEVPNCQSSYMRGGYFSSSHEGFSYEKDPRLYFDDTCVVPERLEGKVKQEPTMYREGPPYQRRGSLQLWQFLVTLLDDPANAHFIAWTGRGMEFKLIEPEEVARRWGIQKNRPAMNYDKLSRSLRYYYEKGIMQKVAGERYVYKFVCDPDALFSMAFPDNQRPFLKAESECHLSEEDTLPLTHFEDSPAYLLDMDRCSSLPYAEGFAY
Chain of ELF4 (Q99607 whole entry): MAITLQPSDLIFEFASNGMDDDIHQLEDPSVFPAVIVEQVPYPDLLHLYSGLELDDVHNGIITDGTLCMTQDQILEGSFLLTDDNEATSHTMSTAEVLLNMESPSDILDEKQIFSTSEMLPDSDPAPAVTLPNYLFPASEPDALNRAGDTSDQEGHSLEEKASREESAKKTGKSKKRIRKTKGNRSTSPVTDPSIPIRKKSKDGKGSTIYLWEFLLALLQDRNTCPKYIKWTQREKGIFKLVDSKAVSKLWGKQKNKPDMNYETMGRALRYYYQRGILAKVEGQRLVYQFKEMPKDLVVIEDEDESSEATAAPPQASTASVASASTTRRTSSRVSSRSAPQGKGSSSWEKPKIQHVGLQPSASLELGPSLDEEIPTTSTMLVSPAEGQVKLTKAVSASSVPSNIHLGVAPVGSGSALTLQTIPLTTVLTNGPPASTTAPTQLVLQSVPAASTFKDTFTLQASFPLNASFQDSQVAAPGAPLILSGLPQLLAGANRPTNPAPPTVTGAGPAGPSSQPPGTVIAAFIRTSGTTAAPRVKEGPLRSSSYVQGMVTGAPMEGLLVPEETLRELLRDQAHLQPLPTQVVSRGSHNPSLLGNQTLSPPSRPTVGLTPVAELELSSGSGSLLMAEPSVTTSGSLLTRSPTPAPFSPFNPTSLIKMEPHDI

For TCTCTC, the binding signal with FEV was 1.21 fold enrichment (6-mer frequency, TF over GST control); with ETV5 it was 1.27 fold enrichment (6-mer frequency, TF over GST control); in the experiment with HSF1 it was 1.59 fold enrichment (6-mer frequency, TF over GST control); in the experiment with SPIC, 1.36 fold enrichment (6-mer frequency, TF over GST control); with ELF4, 1.44 fold enrichment (6-mer frequency, TF over GST control); with ELK4 it was 1.38 fold enrichment (6-mer frequency, TF over GST control). For the same sequence, the binding signal is 1.34 fold enrichment (6-mer frequency, TF over GST control) with ETV2; 1.39 fold enrichment (6-mer frequency, TF over GST control) in the experiment with ELF3; 1.35 fold enrichment (6-mer frequency, TF over GST control) with CRX; 1.3 fold enrichment (6-mer frequency, TF over GST control) with ETV1; 1.31 fold enrichment (6-mer frequency, TF over GST control) in the experiment with ERF; 1.38 fold enrichment (6-mer frequency, TF over GST control) in the experiment with ETV3L. The binding signal in the experiment with ETS2 was 1.2 fold enrichment (6-mer frequency, TF over GST control); in the experiment with SPDEF it was 1.28 fold enrichment (6-mer frequency, TF over GST control); with ETV7, 1.11 fold enrichment (6-mer frequency, TF over GST control); with ELF5 it was 1.24 fold enrichment (6-mer frequency, TF over GST control); with ETV3, 1.37 fold enrichment (6-mer frequency, TF over GST control); in the experiment with ETV6, 1.27 fold enrichment (6-mer frequency, TF over GST control).
